Structures are written as SMILES.

The nature of the assay: probe aLefty2 binding to arrayed compounds – biochemical, biotinylated probe, 635/667 nm fluorescence, primary screen (AID 1094).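 Note: score merges spot fluorescence near 667 nm with spot signal-to-noise ratio.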 Conditions: small-molecule microarray, higher = more signal.
On to `C#CCCCON=C1[C@H]2CCn3c(=O)n(C)c(=O)n3[C@H]2[C@H](O)[C@@H]2O[C@H]12`, for which the composite z-score was -0.132. Regarding `CCCCC#C[C@@H]1C=C[C@H](OC(C)=O)[C@@H](COC(C)=O)O1`, the composite z-score was -0.116.

Take `CO[C@@H]1COC(=O)[C@@H](C)COC(=O)[C@@H](C)NC(=O)CC=C[C@@H]1C`: the composite z-score is -0.154.

Regarding `Cc1ccc(S(=O)(=O)OC[C@H]2CN3[C@H](c4ccc(Br)cc4)[C@@H](C)CC[C@H]3C(=O)O2)cc1`, the composite z-score is -0.259. For `COc1ccc(COC(=O)NN=C2C[C@@H](O)[C@@H](O)[C@@H]3[C@@H]4C(=O)N(c5cccc(Oc6ccccc6)c5)C(=O)[C@@H]4CC[C@@H]23)cc1` the value was 0.162; for `O=C1C2=CC[C@H]3C(=O)N(c4cccc(Oc5ccccc5)c4)C(=O)[C@H]3[C@H]2[C@H](O)[C@@H]2O[C@H]12`, -0.139; for `CC(CCN1CCCCc2nc(C)c(C)cc21)=NO[C@H](C)c1cn([C@H](CO)Cc2ccccc2)nn1`, 0.0345. The molecule `CO[C@@H]1COC(=O)[C@H](CCSC)NC(=O)CC=C[C@@H](C)COC(=O)CCC[C@H]1C` came in with a composite z-score of -0.0225.

Consider `CC(CCN1CCCc2nc(C)c(C)cc21)=NO[C@@H](C)c1cc(-c2c(C)cc(C)cc2C)no1`, for which the composite z-score was -0.0512. `CO[C@@H]1COC(=O)[C@@H](C)NC(=O)CC=C[C@@H](C)[C@H](NS(=O)(=O)c2ccc(C)cc2)COC(=O)[C@H](C)NC(=O)CC=C[C@H]1C`: the composite z-score is -0.319.

`CCN1C(=O)[C@H]2[C@H]3[C@H](O)[C@H](O)CC(=NOC[C@H]4O[C@H](c5ccccc5)C=C[C@@H]4Oc4ccc(OC)cc4)[C@@H]3CC[C@H]2C1=O` yielded a composite z-score of -0.0271. As for `CCOC(=O)[C@H](CC(C)C)NC(=O)CCC1CC(OC(=O)NCc2cccc3ccccc23)CC2(CCCC(COC(=O)NCC3CCCCC3)O2)O1` (stereo partly specified), the figure is -0.0151. For `CC(C)CCN1CCc2nc(COc3ccccc3)c3c(c2C1)CO[C@@H](C)C3` the value was 0.111; for `COC(=O)CC=C[C@@H](C)[C@@H](C=NO[C@H](C)c1cn([C@H](CO)Cc2ccccc2)nn1)OC`, -0.12. Molecule `CON=C(C)CCC(=O)OC[C@H]1O[C@H](c2ccccc2)C=C[C@@H]1Oc1ccc(OC)cc1` returned a composite z-score of -0.176.

`CCOC(=O)NN=C1C[C@@H](O)[C@@H](O)[C@@H]2[C@@H]3C(=O)N(c4cccc(Oc5ccccc5)c4)C(=O)[C@@H]3CC[C@@H]12`: the composite z-score was -0.335. As for `CCN1C(=O)[C@H]2[C@H]3[C@H](O)[C@H](O)CC(=NO[C@@H](C)c4cn([C@H](CO)Cc5ccccc5)nn4)[C@@H]3CC[C@H]2C1=O`, the figure is -0.264; as for `COC(=O)CC=C[C@@H](C)[C@@H]1C=C[C@H](O)[C@@H](CO)O1`, -0.177; as for `C[C@@H](ON=C1[C@H]2CCn3c(=O)n(-c4ccccc4)c(=O)n3[C@H]2[C@H](O)[C@@H]2O[C@H]12)c1cn([C@@H]2COC[C@H]2O)nn1`, -0.152.

As to `CC(CCC(=O)OC[C@H]1O[C@H](C#Cc2ccccc2)C=C[C@@H]1Oc1ccc(C)cc1)=NO[C@H](C)c1cn([C@H](CO)Cc2ccccc2)nn1`, the composite z-score was -0.239. As for `C#CCCCON=C1C[C@@H](O)[C@@H](O)[C@@H]2[C@@H]3C(=O)N(C(C)(C)C)C(=O)[C@@H]3CC[C@H]12`, the figure is 0.599. As for `COc1ccc(COC(=O)NN=C2C[C@@H](O)[C@@H](O)[C@@H]3[C@@H]4C(=O)N(C5CCCCC5)C(=O)[C@@H]4CC[C@H]23)cc1`, the figure is 0.432; as for `COC(=O)CC=C[C@H](C)[C@@H](OCc1cccc(Br)c1)[C@@H](C)[C@H](OC)C1CCCCC1`, -0.166; as for `Cc1ccc(S(=O)(=O)N[C@@H]2COC(=O)[C@@H](C)COC(=O)CC=C[C@H]2C)cc1`, -0.183. The molecule `O=C1[C@H]2[C@H]3[C@H](O)[C@H](O)CC(=NO[C@@H]4O[C@H](CO)[C@@H](O)[C@H](O)[C@H]4O)[C@H]3CC[C@H]2C(=O)N1c1cccc(Oc2ccccc2)c1` showed a composite z-score of -0.253. In the case of `CCC1=NOC(CCC2CC(OC(=O)NCc3cccc4c3OCO4)CC3(CCCC(COC(=O)NCCc4ccccc4OC)O3)O2)C1` (stereo unspecified), the composite z-score was -0.099. For `CCOC(=O)[C@H](CC(C)C)NC(=O)CCC1CC(OC(=O)NCc2cccc3ccccc23)CC2(CCCC(COC(=O)NCCOc3ccccc3)O2)O1` (stereo partly specified) the value was -0.177; for `O=c1n(Cc2cc3c(cc2Cl)OCO3)c(=O)n2n1CC[C@@H]1C(=NOCc3ccccc3)[C@H]3O[C@H]3[C@@H](O)[C@@H]12`, -0.0963. For `COC(=O)[C@@H]1CC[C@H](C)[C@@H](c2ccc(C)cc2)N1C(=O)c1ccc(C=NO[C@@H](C)c2cn([C@H](CO)Cc3ccccc3)nn2)cc1` the value was -0.126; for `CC(C)=CCCC(C)=CCON=C1C[C@@H](O)[C@@H](O)[C@@H]2[C@@H]3C(=O)N(Cc4ccccc4)C(=O)[C@@H]3CC[C@H]12`, -0.236. As for `CC(C)C[C@H](NC(=O)CCC1CC(OC(=O)NCc2cccc3ccccc23)CC2(CCCC(COC(=O)NCc3ccccc3)O2)O1)C(=O)NCC(c1ccccc1)c1ccccc1` (stereo partly specified), the figure is -0.166; as for `CC(C)CON=C1C[C@@H](O)[C@@H](O)[C@@H]2[C@@H]3C(=O)N(C4CCCCC4)C(=O)[C@@H]3CC[C@@H]12`, -0.302; as for `C[C@@H](c1ccccc1)N1C(=O)[C@H]2[C@H]3[C@H](O)[C@H](O)CC(=NO[C@@H]4O[C@H](CO)[C@@H](O)[C@H](O)[C@H]4O)[C@H]3CC[C@H]2C1=O`, -0.0928. For `COC(=O)[C@@H]1CC[C@H](C)[C@@H](c2ccc(C)cc2)N1C(=O)c1ccc(C=NOC[C@@H](C)[C@H](OCc2ccccc2)C(C)C)cc1`, the composite z-score is -0.244. For `C[C@@H](c1ccccc1)N1C(=O)[C@H]2[C@H]3[C@H](O)[C@H](O)CC(=NOCc4ccccc4)[C@H]3CC[C@H]2C1=O` the value was -0.0942. For `COC(=O)CC=C[C@@H](C)[C@@H](C=NOCC[C@@H]1C=C[C@H](OC(C)=O)[C@@H](COC(C)=O)O1)OC` the value was -0.0321.

(Values after PubChem BioAssay.)
